Measured values published in PubChem BioAssay (NCATS).
Results filed as inconclusive are left out. Calls of active or inactive are those of the source. The call rests on the fitted dose curve; in most records, active means well fitted cell-killing curve with a large enough effect; inconclusive means small, poorly fitted or top-dose-only effect, or effect the other way; inactive means flat fitted curve, though single readings scatter.

Experiments:
Assay in all cases: Primary qHTS to identify gynecologic anti-cancer compounds using libraries of approved drugs and bioactive compounds (AID 1345084); further: nearly all actives have a fitted effect of over 55% in size
CAOV3 = details: Gynecologic cancer cell panel viability, ATPlite luminescence, 48 h; series mostly up to 57.5 µM
How it was run: (§1)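 Five-concentration response, 48 h; readout is ATP-driven luciferase luminescence.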

CASKI = details: Gynecologic cancer cell panel viability, ATPlite luminescence, 48 h; series mostly up to 57.5 µM
How it was run: as §1

Es-2 = details: Gynecologic cancer cell panel viability, ATPlite luminescence, 48 h; series mostly up to 57.5 µM
How it was run: as §1

HeLa = details: Gynecologic cancer cell panel viability, ATPlite luminescence, 48 h; series mostly up to 57.5 µM
How it was run: as §1

Hek293T = details: Gynecologic cancer cell panel viability, ATPlite luminescence, 48 h, control line for the selectivity index; series mostly up to 57.5 µM
How it was run: as §1

JEG-3 = details: Gynecologic cancer cell panel viability, ATPlite luminescence, 48 h; series mostly up to 57.5 µM
How it was run: as §1

OV90 = details: Gynecologic cancer cell panel viability, ATPlite luminescence, 48 h; series mostly up to 57.5 µM
How it was run: as §1

PA-1 = details: Gynecologic cancer cell panel viability, ATPlite luminescence, 48 h; series mostly up to 57.5 µM
How it was run: as §1

SKOV3 = details: Gynecologic cancer cell panel viability, ATPlite luminescence, 48 h; series mostly up to 57.5 µM
How it was run: as §1

Tov-21-G = details: Gynecologic cancer cell panel viability, ATPlite luminescence, 48 h; series mostly up to 57.5 µM
How it was run: as §1

Tov112D = details: Gynecologic cancer cell panel viability, ATPlite luminescence, 48 h; series mostly up to 57.5 µM
How it was run: as §1
On the % scale 0 is the no-effect control and ±100 the full control effect.

CC(O)C(O)/C=C/C=C/C(=O)O[C@@H]1C=C2COC(=O)[C@]2(O)[C@@]2(C)CCCC(C)(C)C12 (stereo partly drawn)
inactive: Potency (CAOV3) | Potency (CASKI) | Potency (Es-2) | Potency (HeLa) | Potency (Hek293T) | Potency (JEG-3) | Potency (OV90) | Potency (PA-1) | Potency (SKOV3) | Potency (Tov-21-G) | Potency (Tov112D)

C[C@@H]1O[C@@H](O[C@H]2[C@H](OC(=O)C34CCC(C)(C)CC3C3=CCC5C6(C)CC(O)C(O[C@@H]7O[C@H](CO)[C@@H](O)[C@H](O)[C@H]7O)C(C)(C(=O)O)C6CCC5(C)C3(CO)CC4)O[C@H](C)[C@H](O)[C@@H]2O)[C@H](O)[C@H](O)[C@H]1O[C@@H]1OC[C@@H](O)[C@H](O)[C@H]1O (stereo partly drawn)
inactive: activity change, negative = cytotoxicity (CAOV3) 18.2% [at 11.6 µM] | activity change, negative = cytotoxicity (CASKI) 8.6% [at 11.6 µM] | activity change, negative = cytotoxicity (Es-2) 0.101% [at 11.6 µM] | activity change, negative = cytotoxicity (HeLa) 10.9% [at 11.6 µM] | activity change, negative = cytotoxicity (Hek293T) 7.78% [at 11.6 µM] | activity change, negative = cytotoxicity (JEG-3) 4.58% [at 11.6 µM] | activity change, negative = cytotoxicity (OV90) 3.81% [at 11.6 µM] | activity change, negative = cytotoxicity (PA-1) 8.42% [at 11.6 µM] | activity change, negative = cytotoxicity (SKOV3) 7.96% [at 11.6 µM] | activity change, negative = cytotoxicity (Tov-21-G) 2.58% [at 11.6 µM] | activity change, negative = cytotoxicity (Tov112D) 2.79% [at 11.6 µM]

CC(C)(O)C1=CCC23COC(C2)C(O)(C(=O)O)CCC13 (stereo not drawn)
inactive: Potency (CAOV3) | Potency (CASKI) | Potency (Es-2) | Potency (HeLa) | Potency (Hek293T) | Potency (JEG-3) | Potency (OV90) | Potency (PA-1) | Potency (SKOV3) | Potency (Tov-21-G) | Potency (Tov112D)

C[C@@H]1O[C@@H](O[C@H]2[C@H](OC(=O)C34CCC5(C)C(=CCC6C7(C)CC(O)C(O[C@@H]8O[C@H](C(=O)O)[C@@H](O)[C@H](O)[C@H]8O)C(C)(C(=O)O)C7CCC65C)C3CC(C)(C)CC4O)O[C@H](C)[C@@H](O)[C@@H]2O)[C@H](O)[C@@H](O[C@@H]2OC[C@](O)(CO)[C@H]2O[C@@H]2O[C@H](CO)[C@@H](O)[C@H](O)[C@H]2O)[C@H]1O (stereo partly drawn)
inactive: activity change, negative = cytotoxicity (CAOV3) 7.58% [at 6.55 µM] | activity change, negative = cytotoxicity (CASKI) 3.56% [at 6.55 µM] | activity change, negative = cytotoxicity (Es-2) -1.29% [at 6.55 µM] | activity change, negative = cytotoxicity (HeLa) -4.39% [at 6.55 µM] | activity change, negative = cytotoxicity (Hek293T) 5.55% [at 6.55 µM] | activity change, negative = cytotoxicity (JEG-3) 16.4% [at 6.55 µM] | activity change, negative = cytotoxicity (OV90) -2.48% [at 6.55 µM] | activity change, negative = cytotoxicity (PA-1) 9.01% [at 6.55 µM] | activity change, negative = cytotoxicity (SKOV3) 13.1% [at 6.55 µM] | activity change, negative = cytotoxicity (Tov-21-G) -3.03% [at 6.55 µM] | activity change, negative = cytotoxicity (Tov112D) 10.3% [at 6.55 µM]

COc1cc(/C=C/c2cc(O)cc(O[C@@H]3O[C@H](CO)[C@@H](O)[C@H](O)[C@H]3O)c2)ccc1O
inactive: Potency (CAOV3) | Potency (CASKI) | Potency (Es-2) | Potency (HeLa) | Potency (Hek293T) | Potency (JEG-3) | Potency (OV90) | Potency (PA-1) | Potency (SKOV3) | Potency (Tov-21-G) | Potency (Tov112D)

C[C@@H](OC(=O)/C=C/c1ccc(O)cc1)C1=C[C@]2(C=C[C@@H]3C(C(=O)O)=CO[C@@H](O[C@@H]4O[C@H](CO[C@@H]5O[C@H](CO)[C@@H](O)[C@H](O)[C@H]5O)[C@@H](O)[C@H](O)[C@H]4O)[C@@H]32)OC1=O
inactive: Potency (CAOV3) | Potency (CASKI) | Potency (Es-2) | Potency (HeLa) | Potency (Hek293T) | Potency (JEG-3) | Potency (OV90) | Potency (PA-1) | Potency (SKOV3) | Potency (Tov-21-G) | Potency (Tov112D)

CN1C(=O)c2ccccc2-n2c(nc3ccccc3c2=O)[C@@]12O[C@H]2c1ccccc1
inactive: Potency (CAOV3) | Potency (CASKI) | Potency (Es-2) | Potency (HeLa) | Potency (Hek293T) | Potency (JEG-3) | Potency (OV90) | Potency (PA-1) | Potency (SKOV3) | Potency (Tov-21-G) | Potency (Tov112D)

CNC(=O)c1ccc2cc([C@@]3(O)CCn4cncc43)ccc2c1
inactive: Potency (CAOV3) | Potency (CASKI) | Potency (Es-2) | Potency (HeLa) | Potency (Hek293T) | Potency (JEG-3) | Potency (OV90) | Potency (PA-1) | Potency (SKOV3) | Potency (Tov-21-G) | Potency (Tov112D)

c1nc(NC2CCCCCC2)c2cc(CNC[C@H]3CCCO3)sc2n1
inactive: Potency (CAOV3) | Potency (CASKI) | Potency (Es-2) | Potency (HeLa) | Potency (Hek293T) | Potency (JEG-3) | Potency (OV90) | Potency (PA-1) | Potency (SKOV3) | Potency (Tov-21-G) | Potency (Tov112D)

CN1CC[C@@H](NC(=O)Nc2ccc(C#N)cc2)C[C@@H]1c1nc2ccccc2[nH]1
inactive: Potency (CAOV3) | Potency (CASKI) | Potency (Es-2) | Potency (HeLa) | Potency (Hek293T) | Potency (JEG-3) | Potency (OV90) | Potency (PA-1) | Potency (SKOV3) | Potency (Tov-21-G) | Potency (Tov112D)

OCC1OC(Oc2cc(O)c3c(c2)OC(c2ccc(O)cc2)C(O)C3)C(O)C1O (stereo not drawn)
inactive: Potency (CAOV3) | Potency (CASKI) | Potency (Es-2) | Potency (HeLa) | Potency (Hek293T) | Potency (JEG-3) | Potency (OV90) | Potency (PA-1) | Potency (SKOV3) | Potency (Tov-21-G) | Potency (Tov112D)

CC(=O)N1CCN(NC(=O)c2ccc(F)cc2)CC1
inactive: Potency (CAOV3) | Potency (CASKI) | Potency (Es-2) | Potency (HeLa) | Potency (Hek293T) | Potency (JEG-3) | Potency (OV90) | Potency (PA-1) | Potency (SKOV3) | Potency (Tov-21-G) | Potency (Tov112D)

CC1(C)CCC(C)(C)c2cc3c(cc21)Sc1ccccc1N=C3c1ccc(C(=O)O)cc1
inactive: Potency (CAOV3) | Potency (CASKI) | Potency (Es-2) | Potency (HeLa) | Potency (Hek293T) | Potency (JEG-3) | Potency (OV90) | Potency (PA-1) | Potency (SKOV3) | Potency (Tov-21-G) | Potency (Tov112D)
